The text below walks through data of PubChem BioAssay.

The nature of assay [1]: liver-stage malaria parasite growth inhibition, primary screen, cell-based, HepG2, luciferase luminescence, HepG2 viability (AID 624349; in the data active = parasite load remaining mostly below about 12%, no sharp cut-off; inactive = mostly above about 10%;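 note: 100% = mean of DMSO negative control wells on the same plate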). Conditions: P. berghei liver stage in HepG2, luciferase luminescence, concentration not given here; parasite load remaining: stronger effect = lower value; viability: measured here: HepG2 viability without parasites.
Assay [2] is described as follows: sensitizers of A549 cells to miR-34 induction, primary screen, imaging, A549 dox-inducible miR-34, nuclei and caspase counts (AID 1347080;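 active = compounds whose cell count with miR-34 switched on is under 0.7 times the count with it off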). The settings on record: A549 miR-34 inducible, Hoechst nuclei count, 48 h.
Assay [3] is described as follows: survival rescue of mitochondrial mutant cells in low glucose, primary screen, MELAS cybrids, Rieske KO mouse fibroblasts, CellTiter-Glo (AID 1508586).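 Note: z relative to plate mean and SD of compound and empty wells.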 A general note: Cellular ATP, detected with luciferase, serves as a proxy for viable cell number.
Assay [4] deals with NAD(+) hydrolase SARM1 (Homo sapiens) (UniProt Q6SZW1). The assay is described as follows: SARM1 TIR NADase inhibitors, cell lysate, NAD-Glo luminescence (AID 1508614;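 active = compound whose remaining NAD level is above about 45 nM, limit read from the data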;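 note: higher remaining NAD means stronger inhibition of SARM1 NADase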). The settings on record: SAM-TIR HEK293T lysate NADase, at 1 µM, stronger effect = higher value.
NAD(+) hydrolase SARM1 (Homo sapiens), sequence (Q6SZW1 whole entry, looked up): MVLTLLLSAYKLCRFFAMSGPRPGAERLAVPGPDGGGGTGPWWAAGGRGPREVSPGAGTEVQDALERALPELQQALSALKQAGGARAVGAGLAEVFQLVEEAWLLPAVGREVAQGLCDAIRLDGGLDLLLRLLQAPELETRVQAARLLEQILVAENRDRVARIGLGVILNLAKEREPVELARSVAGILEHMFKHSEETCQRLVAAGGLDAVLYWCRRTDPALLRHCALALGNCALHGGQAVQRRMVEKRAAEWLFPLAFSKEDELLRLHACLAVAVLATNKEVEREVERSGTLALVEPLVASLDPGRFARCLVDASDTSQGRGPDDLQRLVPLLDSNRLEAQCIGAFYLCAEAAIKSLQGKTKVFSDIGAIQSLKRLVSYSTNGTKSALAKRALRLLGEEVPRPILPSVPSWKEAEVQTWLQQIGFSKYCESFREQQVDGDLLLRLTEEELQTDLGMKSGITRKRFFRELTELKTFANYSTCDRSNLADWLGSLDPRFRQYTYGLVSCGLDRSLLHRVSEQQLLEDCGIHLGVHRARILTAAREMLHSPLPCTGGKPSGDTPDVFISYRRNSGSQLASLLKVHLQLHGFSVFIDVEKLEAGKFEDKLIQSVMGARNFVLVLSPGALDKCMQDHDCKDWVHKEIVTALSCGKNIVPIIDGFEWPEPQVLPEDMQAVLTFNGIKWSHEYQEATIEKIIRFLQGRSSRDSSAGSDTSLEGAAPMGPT
The nature of assay [5]: viability rescue of complex I mutant cybrids, primary screen, cell-based, galactose medium, ATP luminescence (AID 1645843;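 active = z-score of at least 1.8 in each of two replicates, scored against plate mean and spread of sample wells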;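 note: positive z means more ATP and so rescue of galactose-driven cybrid death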). Conditions: complex I mutant cybrid cells, 72 h, stronger effect = higher value.
The mark [6] stands for this setting: stronger effect = lower value, cell number ratio, induced over uninduced.
The mark [7] stands for this setting: measured here: relative caspase fold change +Dox/-Dox.
The mark [8] stands for this setting: measured here: total cells with miR-34 induction, stronger effect = lower value.
The mark [9] stands for this setting: measured here: total cells without miR-34 induction.
The mark [10] stands for this setting: MELAS cybrid survival, CellTiter-Glo 48 h, stronger effect = higher value.
The mark [11] stands for this setting: Rieske KO mouse fibroblast survival, CellTiter-Glo 72 h.

Several values for one entry are separate records, joined by “and”; a condition that tells them apart may be missing. Equal entries are not always repeated. Activity calls are given as the source filed them.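 Rule for the calls, unless noted: active = mean z-score across replicates of 1.96 or higher in either the MELAS or the Rieske mutant cell line; inactive = the rest.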

For orientation: viability means a read-out of living cells in per cent, often relative to untreated cells.

On to `CC(C)(O/N=C(\C(=O)N[C@@H]1C(=O)N2C(C(=O)[O-])=C(C[n+]3ccccc3)CS[C@H]12)c1csc(N)n1)C(=O)O`, for which the parasite load remaining in assay [1] was 53.2% (inactive) and 19.3% (inactive). For the same molecule, the viability in assay [1] was 114% and 70%. For the same molecule, the fold change in assay [2] (setting [6]) was 0.844 (inactive) and 0.909 (inactive); in assay [2] (setting [7]) it was 1.51 and 1.02. Further, the cell count in assay [2] (setting [8]) is 8430 and 9490; in assay [2] (setting [9]), 9990 and 10400. The z-score in assay [3] (setting [10]) is -0.0556 (inactive) and 0.494 (inactive); in assay [3] (setting [11]), -0.289 and -0.00761; in assay [5] it was 0.025 (inactive). Besides, in assay [4], the remaining NAD was 10 nM (inactive).
In the case of `O=C(O)CNC(=O)NC1CCCCC1`, the figures for the fold change in assay [2] (setting [6]) and in assay [2] (setting [7]) were 0.908 (inactive) and 0.307, respectively. Further, the cell count in assay [2] (setting [8]) worked out at 9060; in assay [2] (setting [9]), 9970. In addition, the z-score was 0.384 (inactive) in assay [3] (setting [10]), -0.24 in assay [3] (setting [11]) and 0.34 (inactive) in assay [5].
